In ChEMBL document CHEMBL1961873, “Compounds: GSK PKIS; Assays: Nanosyn kinase panel” (2012) one finds inhibition data, which are given here for 17 compounds.

A word on the inhibition: it is the change of the read-out against control, counted positive when it falls.

For test [1], the target named is Rho-associated protein kinase 1 (Homo sapiens) (UniProt Q13464). The settings on record: at 1 µM.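 Further: reported values are mean percent inhibition of ROCK1.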
The target of test [2] is Rho-associated protein kinase 2 (Homo sapiens) (UniProt O75116). The settings on record: at 0.1 µM.
The target is the same in test [3]. The settings on record: at 1 µM.
The target in test [4] is Ribosomal protein S6 kinase alpha-1 (Homo sapiens) (UniProt Q15418). The settings on record: at 0.1 µM.
The target is the same in test [5]. The settings on record: at 1 µM.
In test [6] the target is Ribosomal protein S6 kinase alpha-3 (Homo sapiens) (UniProt P51812). Conditions: at 0.1 µM.
The target is the same in test [7]. Conditions: at 1 µM.
For test [8], the target named is Ribosomal protein S6 kinase alpha-2 (Homo sapiens) (UniProt Q15349). The settings on record: at 0.1 µM.
For test [9] the target is unchanged. Conditions: at 1 µM.
In test [10] the target is Ribosomal protein S6 kinase alpha-6 (Homo sapiens) (UniProt Q9UK32). Conditions: at 0.1 µM.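 Further: reported value is the mean inhibition of RSK4, from the GSK PKIS kinase inhibitor screen.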
Sequence of Ribosomal protein S6 kinase alpha-6 (Homo sapiens) (Q9UK32 whole entry): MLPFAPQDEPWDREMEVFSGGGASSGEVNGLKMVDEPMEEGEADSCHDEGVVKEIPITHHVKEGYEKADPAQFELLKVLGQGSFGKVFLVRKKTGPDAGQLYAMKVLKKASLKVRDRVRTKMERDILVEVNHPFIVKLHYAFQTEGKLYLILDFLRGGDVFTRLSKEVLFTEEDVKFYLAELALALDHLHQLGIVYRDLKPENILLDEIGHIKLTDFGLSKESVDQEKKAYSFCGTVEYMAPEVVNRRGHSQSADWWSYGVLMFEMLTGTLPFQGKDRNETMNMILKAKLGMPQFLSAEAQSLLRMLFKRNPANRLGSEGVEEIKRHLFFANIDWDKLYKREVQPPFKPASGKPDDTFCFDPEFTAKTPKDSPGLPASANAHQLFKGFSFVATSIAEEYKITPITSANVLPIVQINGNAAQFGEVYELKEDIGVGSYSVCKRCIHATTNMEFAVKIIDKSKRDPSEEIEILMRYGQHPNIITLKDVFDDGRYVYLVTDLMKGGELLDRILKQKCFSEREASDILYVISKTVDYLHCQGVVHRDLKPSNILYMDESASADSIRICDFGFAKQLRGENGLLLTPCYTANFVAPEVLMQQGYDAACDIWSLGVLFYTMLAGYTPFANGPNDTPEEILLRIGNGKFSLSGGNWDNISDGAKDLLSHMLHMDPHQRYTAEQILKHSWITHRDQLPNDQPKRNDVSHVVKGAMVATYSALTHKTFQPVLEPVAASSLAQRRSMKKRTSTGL

Sequence of Rho-associated protein kinase 2 (Homo sapiens) (O75116 whole entry, looked up): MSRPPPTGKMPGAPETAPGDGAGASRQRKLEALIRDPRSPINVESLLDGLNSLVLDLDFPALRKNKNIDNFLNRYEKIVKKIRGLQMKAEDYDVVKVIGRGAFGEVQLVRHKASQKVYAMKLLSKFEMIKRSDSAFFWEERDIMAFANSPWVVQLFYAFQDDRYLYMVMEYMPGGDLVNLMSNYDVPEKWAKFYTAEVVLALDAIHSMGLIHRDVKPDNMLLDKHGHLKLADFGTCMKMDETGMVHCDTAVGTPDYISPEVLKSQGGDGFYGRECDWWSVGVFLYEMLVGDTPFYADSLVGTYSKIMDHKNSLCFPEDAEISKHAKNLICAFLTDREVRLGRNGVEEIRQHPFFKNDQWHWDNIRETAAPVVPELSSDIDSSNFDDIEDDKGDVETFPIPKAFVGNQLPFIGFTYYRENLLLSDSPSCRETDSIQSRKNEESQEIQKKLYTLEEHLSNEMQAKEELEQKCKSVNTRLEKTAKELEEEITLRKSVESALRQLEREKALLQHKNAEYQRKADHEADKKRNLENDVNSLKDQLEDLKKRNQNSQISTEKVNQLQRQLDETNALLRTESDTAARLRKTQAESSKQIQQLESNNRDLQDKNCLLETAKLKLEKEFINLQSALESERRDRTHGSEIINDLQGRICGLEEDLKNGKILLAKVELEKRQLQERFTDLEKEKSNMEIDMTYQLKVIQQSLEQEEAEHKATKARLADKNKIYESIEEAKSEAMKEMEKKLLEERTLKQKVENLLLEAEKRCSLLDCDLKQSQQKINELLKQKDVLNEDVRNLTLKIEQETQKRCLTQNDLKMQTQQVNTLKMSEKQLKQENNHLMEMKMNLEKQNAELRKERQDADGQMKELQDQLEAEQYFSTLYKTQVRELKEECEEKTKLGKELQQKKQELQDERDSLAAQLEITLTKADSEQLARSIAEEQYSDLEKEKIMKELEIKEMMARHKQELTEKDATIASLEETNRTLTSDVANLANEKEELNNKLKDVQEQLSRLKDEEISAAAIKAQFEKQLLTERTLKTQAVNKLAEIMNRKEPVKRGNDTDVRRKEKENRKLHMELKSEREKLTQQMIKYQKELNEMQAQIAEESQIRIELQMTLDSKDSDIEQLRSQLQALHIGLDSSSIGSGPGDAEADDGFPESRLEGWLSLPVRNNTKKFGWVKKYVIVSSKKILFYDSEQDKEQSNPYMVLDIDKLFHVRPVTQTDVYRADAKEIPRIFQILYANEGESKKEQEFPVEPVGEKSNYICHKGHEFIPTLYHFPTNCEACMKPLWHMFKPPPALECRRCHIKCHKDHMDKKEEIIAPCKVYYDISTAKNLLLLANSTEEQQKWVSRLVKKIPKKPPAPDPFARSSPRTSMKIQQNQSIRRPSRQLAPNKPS
Sequence of Rho-associated protein kinase 1 (Homo sapiens) (Q13464 2-1354 limits assumed): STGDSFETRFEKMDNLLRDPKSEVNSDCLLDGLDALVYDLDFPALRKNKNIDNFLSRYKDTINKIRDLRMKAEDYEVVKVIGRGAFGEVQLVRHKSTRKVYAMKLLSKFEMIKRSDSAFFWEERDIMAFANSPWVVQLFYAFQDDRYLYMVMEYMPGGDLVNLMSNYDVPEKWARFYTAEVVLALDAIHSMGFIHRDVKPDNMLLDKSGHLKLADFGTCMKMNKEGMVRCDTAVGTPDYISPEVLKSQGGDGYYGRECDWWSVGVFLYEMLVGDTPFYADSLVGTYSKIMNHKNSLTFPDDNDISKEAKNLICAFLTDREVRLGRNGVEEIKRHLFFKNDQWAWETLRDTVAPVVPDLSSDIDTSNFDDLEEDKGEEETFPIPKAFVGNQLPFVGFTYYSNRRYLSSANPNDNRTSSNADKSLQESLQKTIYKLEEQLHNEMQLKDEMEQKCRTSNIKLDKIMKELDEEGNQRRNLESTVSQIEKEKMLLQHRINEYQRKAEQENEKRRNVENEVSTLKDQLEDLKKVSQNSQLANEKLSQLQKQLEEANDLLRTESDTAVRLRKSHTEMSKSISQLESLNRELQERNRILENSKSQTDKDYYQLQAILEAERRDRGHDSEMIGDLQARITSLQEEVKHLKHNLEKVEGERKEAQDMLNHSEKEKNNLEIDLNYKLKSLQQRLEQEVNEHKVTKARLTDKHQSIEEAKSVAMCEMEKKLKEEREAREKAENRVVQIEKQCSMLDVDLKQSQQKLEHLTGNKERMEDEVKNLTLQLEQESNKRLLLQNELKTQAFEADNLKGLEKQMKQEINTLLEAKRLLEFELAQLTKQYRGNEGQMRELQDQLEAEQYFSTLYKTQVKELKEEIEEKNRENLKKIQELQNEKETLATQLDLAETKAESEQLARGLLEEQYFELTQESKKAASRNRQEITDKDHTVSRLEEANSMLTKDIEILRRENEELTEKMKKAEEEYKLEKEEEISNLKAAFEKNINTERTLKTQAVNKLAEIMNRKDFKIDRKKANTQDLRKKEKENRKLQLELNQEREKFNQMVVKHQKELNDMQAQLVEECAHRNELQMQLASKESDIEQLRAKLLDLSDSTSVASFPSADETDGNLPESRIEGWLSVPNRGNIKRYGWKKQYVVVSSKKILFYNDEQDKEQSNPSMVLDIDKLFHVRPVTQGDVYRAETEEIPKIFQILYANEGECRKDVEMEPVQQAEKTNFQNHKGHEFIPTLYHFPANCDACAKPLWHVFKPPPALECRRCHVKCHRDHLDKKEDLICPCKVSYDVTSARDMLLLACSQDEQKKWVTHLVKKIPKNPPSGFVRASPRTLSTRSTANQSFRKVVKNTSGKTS
Sequence of Ribosomal protein S6 kinase alpha-2 (Homo sapiens) (Q15349 whole entry): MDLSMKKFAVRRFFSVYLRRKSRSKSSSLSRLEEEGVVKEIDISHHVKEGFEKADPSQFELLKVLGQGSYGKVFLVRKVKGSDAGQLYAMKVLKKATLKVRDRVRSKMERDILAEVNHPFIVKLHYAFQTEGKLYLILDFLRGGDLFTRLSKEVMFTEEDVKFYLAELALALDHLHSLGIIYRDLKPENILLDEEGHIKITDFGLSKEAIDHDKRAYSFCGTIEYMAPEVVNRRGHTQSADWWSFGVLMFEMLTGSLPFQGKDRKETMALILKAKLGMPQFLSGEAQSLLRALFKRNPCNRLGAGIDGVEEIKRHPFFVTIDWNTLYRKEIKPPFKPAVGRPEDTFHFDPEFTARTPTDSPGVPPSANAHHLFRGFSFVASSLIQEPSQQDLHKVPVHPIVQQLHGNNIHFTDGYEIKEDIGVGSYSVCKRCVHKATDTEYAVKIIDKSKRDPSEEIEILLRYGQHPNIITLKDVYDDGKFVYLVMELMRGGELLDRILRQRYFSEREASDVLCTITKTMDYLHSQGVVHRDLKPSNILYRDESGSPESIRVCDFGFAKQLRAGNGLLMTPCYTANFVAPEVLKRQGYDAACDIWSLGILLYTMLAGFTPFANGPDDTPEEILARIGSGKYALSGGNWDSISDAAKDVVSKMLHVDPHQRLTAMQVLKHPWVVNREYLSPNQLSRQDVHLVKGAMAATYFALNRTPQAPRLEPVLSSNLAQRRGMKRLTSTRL
Sequence of Ribosomal protein S6 kinase alpha-3 (Homo sapiens) (P51812 whole entry): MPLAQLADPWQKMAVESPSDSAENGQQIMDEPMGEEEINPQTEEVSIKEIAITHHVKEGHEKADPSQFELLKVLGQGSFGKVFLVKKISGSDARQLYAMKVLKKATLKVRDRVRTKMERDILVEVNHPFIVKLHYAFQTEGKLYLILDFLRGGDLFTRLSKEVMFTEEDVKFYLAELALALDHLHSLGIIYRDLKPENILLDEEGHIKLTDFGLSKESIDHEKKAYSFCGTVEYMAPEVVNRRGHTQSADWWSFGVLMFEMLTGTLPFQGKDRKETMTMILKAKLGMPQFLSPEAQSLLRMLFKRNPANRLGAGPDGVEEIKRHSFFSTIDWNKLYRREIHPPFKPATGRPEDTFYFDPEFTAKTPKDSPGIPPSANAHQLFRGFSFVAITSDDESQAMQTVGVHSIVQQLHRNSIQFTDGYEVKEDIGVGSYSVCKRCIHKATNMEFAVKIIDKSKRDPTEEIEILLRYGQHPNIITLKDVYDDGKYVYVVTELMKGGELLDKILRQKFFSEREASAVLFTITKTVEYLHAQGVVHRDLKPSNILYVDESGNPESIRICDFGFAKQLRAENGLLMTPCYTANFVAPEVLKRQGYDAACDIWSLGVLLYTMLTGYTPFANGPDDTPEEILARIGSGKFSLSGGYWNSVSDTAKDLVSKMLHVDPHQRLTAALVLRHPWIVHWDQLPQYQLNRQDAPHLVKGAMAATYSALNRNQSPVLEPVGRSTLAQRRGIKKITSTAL

Consider `CS(=O)(=O)CCNCc1ccc(-c2ccc3ncnc(Nc4ccc(OCc5ccccc5)c(Br)c4)c3c2)o1`, for which the inhibition in [1] was 2.16%; in test [2] it was 0.72%; in test [3], 1.26%; in test [4] it was -0.49%; in test [5], 0.36%; in [6], -0.55%. Moreover, the inhibition in test [7] was -1.39%; in test [8] it was 1.5%; in [9], 1.01%; in test [10], -0.12%.
Turning to `COc1ccc(C2=C(N3CCc4ccccc43)C(=O)NC2=O)cc1`, the inhibition in [1] was 1.57%; in test [2], 2.97%; in [3], 3.17%; in test [4], 2.46%; in test [5], 4.09%; in [6] it was 0.95%. Also, the inhibition in test [7] amounted to 1.69%; in test [8] it was 2.16%; in test [9] it was 3.86%; in test [10], 2.62%.
Take `COC(=O)Nc1nc2ccc(Sc3ccc(NC(=O)Nc4cc(C(F)(F)F)ccc4F)cc3)cc2[nH]1`: the inhibition in test [1] is -0.72%; in [2], 0.53%; in test [3] it was -0.19%; in test [4], -0.4%; in test [5], 0.24%; in test [6], -0.27%. In addition, the inhibition is -1.87% in test [7], 47.7% in test [8], 2.97% in [9] and 48.6% in [10].
Turning to `NC(=O)c1cc(-c2ccc(F)cc2)cc(-c2ccncc2)c1N`, the inhibition in [1] was determined as 1.76%; in [2] it was 2.33%; in test [3], 6.23%; in [4] it was 1.16%; in [5], 2.59%; in test [6], 0.17%. The inhibition turned out to be 1.79% in test [7], 1.82% in test [8], 2.97% in test [9] and 0.55% in test [10].
Take `Cc1ccc(C(=O)NC(C)C)cc1-c1ccc(C(=O)NCC2CC2)cc1`: the inhibition in test [1] is -0.1%; in test [2], -1.71%; in [3] it was -1.76%; in test [4], 1.38%; in test [5], -0.32%; in [6], 1.65%. Also, the inhibition in [7] was 1.68%; in [8], -0.25%; in test [9], 0.47%; in test [10] it was -0.44%.
For the compound `COc1cccc(-n2cnc3c(N/N=C/c4ccncc4)ncnc32)c1`, the inhibition is 1.07% in test [1]; 3.27% in [2]; 6.91% in test [3]; 2.62% in test [4]; 4.66% in [5]; 2.12% in test [6]. The inhibition in test [7] was 4.76%; in [8], -0.37%; in [9] it was 0.82%; in [10], -0.06%.
Regarding `c1ccc(-c2n[nH]cc2-c2ccnc(-c3ccc(OCCN4CCOCC4)cc3)c2)nc1`, the inhibition in test [1] was 2.14%; in test [2], -0.2%; in test [3], -1.4%; in test [4], 0.42%; in [5], -1.3%; in [6] it was 0.55%. The inhibition in test [7] was 0.57%; in [8], -0.89%; in [9], -0.56%; in test [10], -0.33%.
Consider `C[C@@H](Oc1cc(-n2cnc3ccc(OCC4CCN(C)CC4)cc32)sc1C(N)=O)c1ccccc1Cl`, for which the inhibition is 7.23% in test [1]; 3.44% in test [2]; 9.54% in test [3]; 3.39% in [4]; 16.8% in [5]; 4.17% in test [6]. Also, the inhibition in test [7] came out at 22.5%; in test [8], 5.72%; in [9], 22.4%; in test [10], 8.06%.
As for `NC(=O)Cc1ccccc1Oc1nccc(-c2c(-c3ccc(F)cc3)ncn2C2CCNCC2)n1`, the inhibition in test [1] was 1.73%; in test [2], -0.06%; in test [3], 0.19%; in test [4], 1.2%; in test [5], 0.63%; in [6], 0.99%. Moreover, the inhibition in test [7] was 1.35%; in test [8], 1.2%; in [9] it was 3.57%; in test [10] it was 1.6%.
With `Fc1ccc(-c2ncn(C3CCNCC3)c2-c2ccnc(Oc3ccc4c(c3)OCO4)n2)cc1`, the inhibition in [1] was 5.2%; in test [2], 4.88%; in test [3] it was 8.46%; in [4] it was 1.84%; in test [5] it was 3.67%; in test [6] it was -0.4%. Besides, the inhibition came to 2.18% in test [7], 2.81% in test [8], 4.39% in test [9] and 0.63% in test [10].
For `Cc1ccc(NC(=O)c2ccoc2)cc1-c1ccc(C(=O)NCC2CC2)cc1`, the inhibition in test [1] was -0.4%; in [2] it was 0.78%; in test [3], -1.14%; in test [4] it was 1.06%; in test [5] it was 0.4%; in [6], -0.62%. The inhibition in [7] is 0.11%; in [8], 2%; in test [9] it was 1.72%; in [10] it was -0.1%.
`O=C(Nc1n[nH]c2nc(-c3ccc(O)cc3)c(Br)cc12)C1CC1`: the inhibition in test [1] stood at 1.33%; in [2], 4.18%; in test [3] it was 6.43%; in test [4] it was 7.28%; in test [5] it was 33%; in test [6], 10.3%. Also, the inhibition amounted to 44.8% in test [7], 22.4% in test [8], 70.6% in test [9] and 16.4% in test [10].
Turning to `N#Cc1ccc(Oc2nccc(-c3c(-c4ccc(F)cc4)ncn3C3CCNCC3)n2)cc1`, the inhibition was found to be 4.31% in test [1]; 2.81% in test [2]; 4.38% in [3]; 0.36% in test [4]; 1.46% in test [5]; 1.39% in test [6]. Also, the inhibition in test [7] came out at 1.85%; in [8], 2.38%; in test [9] it was 3.07%; in test [10], 0.67%.
For `Nc1nccc(-c2c(-c3ccc(F)cc3)ncn2C2CCC(O)CC2)n1` (stereo not given), the inhibition was 0.73% in test [1]; -1.47% in test [2]; -1.96% in test [3]; -0.24% in test [4]; 2.78% in test [5]; -0.92% in test [6]. Besides, the inhibition was -0.98% in test [7], -0.62% in test [8], 0.59% in test [9] and -0.21% in test [10].
Consider `CN1CCN(CCCNc2nc3ccc(Oc4ccc(NC(=O)Nc5cc(C(F)(F)F)ccc5F)cc4)cc3[nH]2)CC1`, for which the inhibition was 3.23% in test [1]; 0.43% in test [2]; 0.51% in test [3]; 1.08% in [4]; -1.68% in [5]; 1.52% in test [6]. Besides, the inhibition in test [7] was -0.48%; in [8] it was 0.97%; in [9], 2.27%; in [10], 1.31%.
Take `Fc1ccc(-c2ncn(C3CCNCC3)c2-c2ccnc(Oc3ccc(Oc4ccccc4)cc3)n2)cc1`: the inhibition in test [1] was 1.68%; in test [2] it was 2.53%; in test [3] it was 3.69%; in test [4], 3.01%; in test [5] it was 2.7%; in test [6], 1.73%. Also, the inhibition in test [7] is 2.37%; in test [8] it was 3.61%; in test [9], 3.8%; in test [10], 2.38%.
As for `NS(=O)(=O)c1ccc(Nc2cc(-c3ccc(O)c(F)c3)n[nH]2)cc1`, the inhibition was 1.73% in test [1]; -1.97% in test [2]; 3.32% in test [3]; 4.13% in test [4]; 32.6% in test [5]; 13.1% in test [6]. Moreover, the inhibition in test [7] was found to be 56.4%; in test [8], 16.5%; in test [9], 63.5%; in test [10] it was 13.4%.
